Experimental data taken from PubChem BioAssay (NCI).
About 83,000 compounds went through this panel and 20% of them were active in at least one assay; those are over-represented in the sample as a whole.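 Interpretation: 100, growth as untreated; towards 0, rising growth inhibition; 0, no net growth; 0 to -100, cell death. Compounds scoring below 10 were considered active.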 Values without a mark were called inactive. Calls of active or inactive are those of the source.

Assays:
Test in all cases: NCI-60 one-dose screen, 48 h (100 = growth as untreated, 0 = no growth, -100 = all killed)
Details in all cases: 10 µM unless noted
[1] = tested on: NCI-H23 lung
[2] = tested on: NCI-H226 lung
[3] = tested on: NCI-H322M lung
[4] = tested on: HOP-62 NSCLC
[5] = tested on: NCI-H460 lung
[6] = tested on: HOP-92 NSCLC
[7] = tested on: NCI-H522 lung
[8] = tested on: A549/ATCC NSCLC
[9] = tested on: 786-0 renal
[10] = tested on: COLO 205 colon
[11] = tested on: DU-145 prostate
[12] = tested on: K-562 leukemia
[13] = tested on: MALME-3M melanoma
[14] = tested on: MDA-MB-231 breast
[15] = tested on: RXF 393 renal
[16] = tested on: SF-268 CNS
[17] = tested on: SF-295 CNS
[18] = tested on: SF-539 CNS
[19] = tested on: UACC-257 melanoma
[20] = tested on: M14 melanoma

| SMILES | growth [1] | growth [2] | growth [3] | growth [4] | growth [5] | growth [6] | growth [7] | growth [8] | growth [9] | growth [10] | growth [11] | growth [12] | growth [13] | growth [14] | growth [15] | growth [16] | growth [17] | growth [18] | growth [19] | growth [20] |
| --- | --- | --- | --- | --- | --- | --- | --- | --- | --- | --- | --- | --- | --- | --- | --- | --- | --- | --- | --- | --- |
| O=P(O)(c1ccccc1)c1ccccc1I | 96.4% | 90% | 94.1% | 94.8% | 97.2% | 83.9% | 80.7% | 71.2% | 109% | 107% | 109% | 93.8% | 87.5% | 97.1% | 102% | 99.8% | 93.7% | 101% | 76.5% | 90.1% |
| Cc1ccc(/C=C(\C#N)c2cc3ccccc3n2C)cc1 | 24.6% | 57.6% | 58.7% | 47.1% | 11% | 90.5% | 31.3% | 31.2% | 49.9% | 3.21% (active) | 25.5% | 14.7% | 59.8% | 18.7% | 20.6% | 64.4% | 9.43% (active) | 8.03% (active) | 89.6% | 14% |
| Cc1ccc(S(=O)(=O)Nc2ccc(-c3cc(-c4cccc(F)c4)c(C#N)c(=O)[nH]3)cc2)cc1 | 87.7% | 79.6% | 90% | 92.3% | 98.2% | 72.9% | 87.2% | 68.2% | 102% | 115% | 84% | 54.9% | 92.6% | 87.4% | 83.1% | 74.2% | 87.9% | 90.1% | 103% | 81.3% |
| COc1ccc(NC(=O)c2ccc3c(c2)nc(-c2cc4ccccc4[nH]c2=O)n3-c2cc(C(C)(C)C)[nH]n2)cc1 | 90.4% | 99% | 91.7% | 98.7% | 97.4% | 90.8% | 72.8% | 93.7% | 92.4% | 96.4% | 103% | 82.4% | 101% | 98.2% | 77.3% | 79.3% | 89.9% | 94.9% | 97.7% | 96.1% |
| COC(=O)[C@]12CC[C@@H](C(C)=O)[C@@H]1[C@H]1CC[C@@H]3[C@@]4(C)C/C(=C/c5cccnc5)C(=O)C(C)(C)[C@@H]4CC[C@@]3(C)[C@]1(C)CC2 | 53.2% | 48.1% | 93.9% | 103% | 70.9% | 66.7% | 47.5% | 51.4% | 84.9% | 82.5% | 68.8% | 18.3% | 29.9% | 76.6% | 30.9% | 68.6% | 75.3% | 81% | 58.1% | 56.7% |
| COc1cc(-c2cc3ncccc3c3[nH]c(=O)c4cccnc4c23)cc(OC)c1OC | 44.5% | 28.3% | 52.6% | 30.3% | 8.58% (active) | 30.6% | 34.3% | 23.8% | 24.7% | -18.6% (active) | 14.1% | 10.5% | 55.4% | 36.7% | -3.08% (active) | 51.2% | 12.6% | 5.37% (active) | 51.5% | 12.8% |
| Cc1cc(N(CCCNc2ccnc3cc(Cl)ccc23)Cc2ccco2)nc(N2CCN(C)CC2)n1 | 66% | 88.3% | 64.2% | 48.2% | 28.4% | 79.9% | 82.1% | 45% | 59% | -21.2% (active) | 55.6% | 12.9% | -49.6% (active) | 14.4% | 35.9% | 56.1% | 57.1% | -62.9% (active) | -63.2% (active) | -82.5% (active) |
| C#CCN=C[C@]12CC[C@@H](C(=C)C)[C@@H]1[C@H]1CC[C@@H]3[C@@]4(C)CCC(=O)C(C)(C)[C@@H]4CC[C@@]3(C)[C@]1(C)CC2 | 50.5% | 73.2% | 103% | 88.8% | 70.8% | 65.4% | 51% | 46.1% | 74.9% | 65.8% | 67.9% | 28.1% | 81.8% | 83.8% | 80.3% | 71.3% | 68.5% | 80.2% | 55.6% | 63.1% |
| Nc1ccccc1NC(=O)c1ccc(CN2CCC/C(=C\c3ccccn3)C2=O)cc1 | 29.3% | 52.8% | 39.8% | 41.8% | 17.9% | 46% | 21.1% | 26.2% | 44.5% | 1.53% (active) | 45.9% | 9.55% (active) | 20.9% | 45.3% | 2.96% (active) | 25% | -2.97% (active) | 27.4% | 26.3% | 12.3% |
| CCCCn1c(-c2ccc(O)cc2)cn2c3c(=O)[nH]c(=O)n(C)c3nc12 | 82.2% | 85% | 119% | 82% | 68.6% | 43.1% | 30.9% | 75% | 88.8% | 89.9% | 101% | 34.3% | 90.7% | 66.5% | 74.9% | 86.3% | 78.1% | 74.9% | 79.1% | 54.1% |
| C#Cc1cccc(NC(=O)C2CCCN(C(=O)CCl)C2)c1 (stereo not given) | -27% [8.25 µM] (active) | 1.82% [8.25 µM] (active) | 111% [8.25 µM] | 87.8% [8.25 µM] | 97.5% [8.25 µM] | 98.3% [8.25 µM] | -53.6% [8.25 µM] (active) | 86.1% [8.25 µM] | 89.5% [8.25 µM] | 27.2% [8.25 µM] | 102% [8.25 µM] | 20.2% [8.25 µM] | 3.83% [8.25 µM] (active) | 81.5% [8.25 µM] | 67% [8.25 µM] | 78.3% [8.25 µM] | 85.4% [8.25 µM] | 79.9% [8.25 µM] | 79.7% [8.25 µM] | 20.6% [8.25 µM] |
| C/C(Cc1ccc(Cl)cc1)=C(/c1ccc(Cl)cc1)c1ccc(OCCN2CCCC2)cc1 | 78.7% | 96.4% | 93.4% | 91.7% | 35.9% | 60.8% | 73.7% | 69.8% | 86% | 61.6% | 87% | 15.2% | 77.7% | 89.2% | 86.3% | 92.4% | 92.9% | 89.7% | 79.7% | 78.2% |
| Nc1c2c(nc3ccc(Cl)cc13)CC(c1ccc(O)cc1)CC2=O (stereo not given) | 61.2% | 90.5% | 56.2% | 56.4% | 23.2% | 88.4% | 43.6% | 59.5% | 57.5% | 123% | 72.9% | 18.5% | 52.6% | 68.5% | 74.2% | 65.3% | 36.2% | 50.8% | 78.2% | 21.8% |
| CN1CCN(c2ccc3nc(-c4[nH]ncc4Nc4ncnc5c4OCCCN5)[nH]c3c2)CC1 | -53.9% (active) | -76.4% (active) | -67.3% (active) | -48.4% (active) | -69.8% (active) | -29.3% (active) | -26.2% (active) | -63% (active) | -59.3% (active) | -72.5% (active) | -27.6% (active) | 7.54% (active) | -76.1% (active) | -37.8% (active) | -89.3% (active) | -51% (active) | -90.4% (active) | -86.7% (active) | -20.5% (active) | -74.9% (active) |
| Cc1ccc2c(c1)c1nc3cc(C)c(C)cc3nc1n2CCN(C)C | 13.5% | 7.71% (active) | 16.3% | 23.8% | 9.12% (active) | 32.1% | 31.2% | 12.2% | 26.5% | -5.24% (active) | 20.5% | 8.09% (active) | -8.13% (active) | 19.3% | 16.2% | 30.3% | 5.24% (active) | 11.4% | 13.1% | 13.3% |
